We go through 1 compound from PubChem BioAssay AID2284147 (EPA ToxCast).

Molecules are shown by their SMILES. The source made the active and inactive calls. The calls were made as follows: active = hit-call score of the fitted dose curve at least 0.9, where 1 is the maximum; inactive = score below 0.9.

human Angiotensin Receptor AT2 Antagonism, AGTR2 (gene 186), sequence (P50052 whole entry, looked up): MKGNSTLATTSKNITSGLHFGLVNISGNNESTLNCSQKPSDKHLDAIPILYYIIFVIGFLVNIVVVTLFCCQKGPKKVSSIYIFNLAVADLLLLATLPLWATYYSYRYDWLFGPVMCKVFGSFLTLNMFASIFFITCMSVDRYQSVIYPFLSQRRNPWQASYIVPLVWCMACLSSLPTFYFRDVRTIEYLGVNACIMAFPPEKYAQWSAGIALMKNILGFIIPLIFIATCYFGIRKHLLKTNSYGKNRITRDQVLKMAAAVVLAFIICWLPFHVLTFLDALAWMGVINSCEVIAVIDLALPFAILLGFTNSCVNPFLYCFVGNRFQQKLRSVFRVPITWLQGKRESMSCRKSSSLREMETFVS

The test concerns the target human Angiotensin Receptor AT2 Antagonism, AGTR2 (gene 186) (UniProt P50052). In words: ERF_TW_GPCR_hAGTR2: Eurofins (ERF) G Protein-Coupled Receptor (GPCR) Radioligand Binding LeadHunter Assay for human Angiotensin Receptor AT2 Antagonism. The procedure: ERF_TW_GPCR_hAGTR2 is a biochemical, single-readout assay that uses extracted gene-proteins in a cell-free assay. Measurements were taken 3 hour after chemical dosing in a 96-well plate. See AT2 Human Angiotensin GPCR Binding (Agonist Radioligand) Assay, Panlabs.ERF_TW_GPCR_hAGTR2 is an assay component calculated from the ERF_TW_GPCR_hAGTR2 assay. It is designed to measure radioligand binding using a type of binding reporter as detected by scintillation counting with radiometry technology.Data from the assay component ERF_TW_GPCR_hAGTR2 was analyzed at the assay endpoint, ERF_TW_GPCR_hAGTR2, in the positive analysis fitting direction relative to DMSO as the negative control and baseline of activity. Using a type of binding reporter, gain-of-signal activity can be used to understand changes in radioligand binding as they relate to gene AGTR2. To generalize the intended target to other relatable targets, this assay endpoint is annotated to the gpcr intended target family, where the subfamily is angiotensin.
Human recombinant angiotensin AT2 receptors expressed in CHO-K1 cells are used in modified Tris-HCl buffer pH 7.4. A 2.4 ug aliquot is incubated with 0.05 nM [125I] CGP-42112A for 3 hours at 37C. Non-specific binding is estimated in the presence of 10 uM (Sar1, Ile8)-Angiotensin II. Membranes are filtered and washed, the filters are then counted to determine [125I] […]
A word on the AC50: it is the concentration at which the activity in the assay is half-maximal. With `O=C(/C=C/c1ccc(O)cc1)CC(=O)/C=C/c1ccc(O)cc1`, the half-maximal activity concentration (AC50) was 1750 nM (active).
